# Laboratory results taken from PubChem BioAssay (EPA / NIEHS).
# “And” between values parts separate entries of the source, which are not always exact repeats. Equal values may be shown once. Records with an inconclusive call do not appear. The source made the active and inactive calls. How the source made its calls, unless noted: active means hit-call score of the fitted dose curve at least 0.9, where 1 is the maximum; inactive means score below 0.9.
# Key:
# [1] = CCTE_Shafer_MEA_dev_correlation_coefficient_mean: CCTE's Neural Network Formation Assay for Mean Correlation Coefficient, Shafer Lab (AID 2284093);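 on AC50: well mean pairwise spike train correlation integrated as AUC over recording days 5 to 12; potency fitted for loss of correlation relative to DMSO vehicle wells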
# Procedure, shortened: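 Spontaneous activity recorded on days 5, 7, 9 and 12 post-plating; pairwise spike correlations are averaged across active electrodes and collapsed to an area-under-curve. Rat cortical cultures are dosed from plating through 12 days, with compound renewed at media changes.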
# [2] = UKN2_HCS_IMR90_neural_migration: University of Konstanz (UKN) Leist Lab Neural Crest Cell Migration Assay in human induced IMR90 Pluripotent Stem Cells (UKN2) (AID 2284204); settings: actives raise or lower the signal
# Procedure, shortened: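 Stopper-exclusion migration (cMINC), human iPSC-derived neural crest cells; N2-S + EGF/FGF; compound added 24 h post-stopper removal, 24 h exposure. Readout: calcein-AM/Hoechst 30 min, HCS fluorescence imaging; bidirectional fitting, DMSO baseline.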
# [3] = IUF_NPC1b_proliferation_BrdU_72hr: Leibniz Research Institute for Environmental Medicine (IUF) 72-hour Neural Progenitor Cell Bromodeoxyuridine (BrdU) Proliferation Assay (NPC1b) (AID 2284207)
# Procedure, shortened: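 Luminescent BrdU ELISA measured DNA synthesis during the last 16 h of a 72 h exposure of primary human neural progenitor spheres grown with EGF and FGF. Signal was fitted relative to DMSO controls.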
# [4] = IUF_NPC1a_proliferation_area_72hr: Leibniz Research Institute for Environmental Medicine (IUF) 72-hour Neural Progenitor Cell Proliferation Area Assay (NPC1a) (AID 2284208)
# Procedure, shortened: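 Proliferation read as increase in sphere area by phase-contrast imaging over 72 h continuous compound exposure (no renewal) of hNPC spheres grown with EGF/FGF at 37C, 5% CO2. Growth-factor withdrawal served as positive control; DMSO as baseline.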
# [5] = IUF_NPC1_viability_72hr: Viability Assessment at 72 hours in the Leibniz Research Institute for Environmental Medicine (IUF) Neural Progenitor Cell Proliferation Assay (NPC1) (AID 2284209)
# Procedure, shortened: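 Spheres of primary human neural progenitors were plated singly in proliferation medium and treated for 72 h. Mitochondrial reduction of resazurin was then measured by fluorescence and analysed against DMSO controls.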
# [6] = CCTE_Mundy_HCI_Cortical_Synap_Neur_Matur_NeuriteSpotCountPerNeuriteLength: CCTE's Synaptogenesis and Neurite Maturation Assay in rat cortical cells for Neurite Spot Count per Neurite Length, Mundy Lab (AID 2284210)
# Procedure, shortened: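 Read-out: synaptophysin puncta counted along MAP2-stained neurites, normalised to neurite length, by automated high-content imaging. Rat cortical cells; AraC DIV 5; chemical dosing DIV 7; termination DIV 12. DMSO baseline.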
# [7] = CCTE_Mundy_HCI_Cortical_Synap_Neur_Matur_BPCount: CCTE's Synaptogenesis and Neurite Maturation Assay in rat cortical cells for Branch Point Count, Mundy Lab (AID 2284211)
# Procedure, shortened: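 HCI read-out of branch points from MAP2/synaptophysin/Hoechst immunofluorescence; rat cortical cultures, AraC DIV 5, dosing DIV 7, fixed DIV 12; fit in positive direction vs DMSO baseline.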
# [8] = CCTE_Mundy_HCI_Cortical_NOG_NeuriteCount: CCTE's Neurite Outgrowth Assay in rat cortical cells for Neurite Count, Mundy Lab (AID 2284212);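 further: cells fixed about two days after chemical exposure began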
# Procedure, shortened: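 Rat cortical primary cells; compound added 2 h post-plating, 1/10 dilution of working solution. Anti-betaIII-tubulin/AF488 ICC; ArrayScan neurite count vs DMSO.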
# [9] = UKN4_HCS_LUHMES_neurite_outgrowth: University of Konstanz (UKN) Leist Lab Neurite Outgrowth Assay in human LUHMES cells (UKN4) (AID 2284206); settings: actives raise or lower the signal
# Method: UKN4_HCS_LUHMES is a cell-based, multiplexed-readout assay screening for neurite outgrowth and cell viability that uses LUHMES, a human central nervous system cell line, with measurements taken at […] after chemical dosing in a microplate: 96-well plate. UKN4, also referred to as NeuriTox, is an assay that uses LUHMES neuronal precursors as a model of dopaminergic neuronal differentiation. Following a 2-day differentiation period, cells are exposed to chemicals for 24 hr and neurite area is evaluated as a marker of neurite outgrowth using high-content imaging of cells stained with calcein AM. Cell viability is assessed using stain Hoechst H-33342.UKN4_HCS_LUHMES_neurite_outgrowth is an assay component measured from the UKN4_HCS_LHUMES assay. It is designed to make measurements of neurite outgrowth, a form of morphology reporter, as detected with Fluorescence intensity signals by HCS Fluorescent Imaging.The assay endpoint UKN4_HCS_LUHMES_neurite_outgrowth was analyzed with bidirectional fitting relative to DMSO as the negative control and baseline of activity. Using a type of morphology reporter, gain or loss-of-signal activity can be used to understand developmental effects. To generalize the intended target to other relatable targets, this assay endpoint is annotated to the neurodevelopment intended target family, where the subfamily is neurite outgrowth. […]
# [10] = CCTE_Shafer_MEA_acute_LDH: CCTE's Lactate Dehydrogenase Assay for Cytotoxicity in the Neural Acute Assay, Shafer Lab (AID 2284086; active means hit-call score of the fitted dose curve at least 0.9, where 1 is the maximum;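 further: active means LDH release rises above DMSO vehicle level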)
# Procedure, shortened: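 Medium collected from MEA wells of primary rat cortical cultures (DIV 13 or 15) immediately after 40 min chemical exposure is assayed spectrophotometrically for lactate dehydrogenase activity. Endpoint fitted in positive direction versus DMSO.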
smiles,measurement,setting,value
CCN(CC)C(=O)c1cccc(C)c1,outcome,[1],inactive
same,outcome,[2],inactive
same,AC50,[3],92.7 µM (active)
same,outcome,[4],inactive
same,outcome,[5],inactive
same,outcome,[6],inactive
same,outcome,[7],inactive
same,outcome,[8],inactive
S=C([S-])NCCNC(=S)[S-].[Mn+2],outcome,[1],inactive
same,AC50,[2],14.2 µM (active)
same,AC50,[9],2.16 µM (active)
same,outcome,[3],inactive
same,outcome,[4],inactive
same,outcome,[5],inactive
same,outcome,[6],inactive
O=C(c1ccccc1)C1CCCCC1,outcome,[10],inactive
CCCCOCCOCCOCc1cc2c(cc1CCC)OCO2,outcome,[1],inactive
CC(C)(c1ccc(O)cc1)c1ccc(O)cc1,outcome,[10],inactive
same,outcome,[1],inactive
same,AC50,[3],4.92 µM (active)
same,outcome,[4],inactive
same,outcome,[5],inactive
same,outcome,[6],inactive
Cc1nn(C)c(Oc2ccccc2)c1C=NOCc1ccc(C(=O)OC(C)(C)C)cc1,outcome,[10],inactive
same,AC50,[1],2.29 nM (active)
same,AC50,[2],6.55 µM (active)
same,AC50,[3],5.15 µM (active)
same,AC50,[4],0.0215 µM (active)
same,outcome,[5],inactive
same,AC50,[6],0.00339 µM (active)
same,AC50,[7],0.00291 µM (active)
same,AC50,[8],0.0196 µM (active)
OB(O)O,outcome,[10],inactive
same,outcome,[1],inactive
C=CCOC(Cn1ccnc1)c1ccc(Cl)cc1Cl (stereo not given),outcome,[10],inactive
COCCO,outcome,[1],inactive
CC(C)CCCCCCc1ccc(O)cc1,outcome,[10],inactive
S=C(S)NCCNC(=S)S.[Mn+2].[S-]C([S-])=NCCN=C([S-])[S-].[Zn+2],outcome,[1],inactive
same,outcome,[3],inactive
same,outcome,[4],inactive
same,outcome,[5],inactive
same,outcome,[6],inactive
same,outcome,[7],inactive
same,outcome,[8],inactive
CCCN(CCC)C(=O)SCC,outcome,[1],inactive
same,outcome,[2],inactive
same,outcome,[3],inactive
same,outcome,[4],inactive
same,outcome,[5],inactive
same,outcome,[6],inactive
same,outcome,[7],inactive
CC1(C)C(C=C(Cl)Cl)C1C(=O)OCc1cccc(Oc2ccccc2)c1 (stereo not given),outcome,[10],inactive
same,AC50,[1],15 µM (active) and 5.33 µM (active)
same,outcome,[6],inactive
same,AC50,[7],8.52 µM (active)
same,AC50,[8],78.2 µM (active)
CSC(=O)c1cccc2nnsc12,outcome,[10],inactive
same,outcome,[1],inactive
same,AC50,[3],0.796 µM (active)
same,outcome,[4],inactive
same,outcome,[5],inactive
same,outcome,[6],inactive
same,outcome,[7],inactive
same,outcome,[8],inactive
O=C(c1ccc(O)cc1O)c1ccc(O)cc1O,outcome,[10],inactive
N#CSCSc1nc2ccccc2s1,outcome,[10],inactive
CC(C)(C)[C@@H](O)[C@@H](Cc1ccc(Cl)cc1)n1cncn1,outcome,[10],inactive
O=C(O)c1ccccc1,outcome,[10],inactive
same,outcome,[1],inactive
same,outcome,[3],inactive
same,outcome,[4],inactive
same,outcome,[5],inactive
same,outcome,[6],inactive
same,outcome,[7],inactive
same,outcome,[8],inactive
Oc1ccc(C(c2ccc(O)cc2)C(Cl)(Cl)Cl)cc1,outcome,[10],inactive
same,outcome,[1],inactive
C#CCOC(=O)[C@@H](C)Oc1ccc(Oc2ncc(Cl)cc2F)cc1,outcome,[1],inactive
same,outcome,[2],inactive
same,outcome,[3],inactive
same,AC50,[4],26.6 µM (active)
same,outcome,[5],inactive
same,outcome,[6],inactive
same,outcome,[7],inactive
same,outcome,[8],inactive
CCNc1nc(N)nc(Cl)n1,outcome,[10],inactive
O=C(Nc1ccc([N+](=O)[O-])cc1Cl)c1cc(Cl)ccc1O,outcome,[10],inactive
CCCCC(CC)CN1C(=O)C2C3C=CC(C3)C2C1=O (stereo not given),outcome,[10],inactive
same,outcome,[1],inactive
CCCN(CCC)c1c([N+](=O)[O-])cc(C(F)(F)F)c(N)c1[N+](=O)[O-],outcome,[10],inactive
